Measured values: PubChem BioAssay (EPA / NIEHS)
Calls of active or inactive are those of the source. Rule for the calls: active = hit-call score of the fitted dose curve at least 0.9, where 1 is the maximum; inactive = score below 0.9.

Tests used:
Conditions in all cases: mRNA level, 48 h; actives raise or lower the signal
[1] = read-out: Bcl-2 (BAX) gene, BAX (gene 581); assay: LTEA_HepaRG_BAX: Life Technologies and Expression Analysis (LTEA) Assay for Bcl-2 (BAX) gene using HepaRG (AID 2283470)
Summary of the method: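 Human HepaRG cells treated in duplicate for 48 h across eight concentrations (max 100 uM, 0.5% DMSO); BAX expression measured by qRT-PCR.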

[2] = read-out: adenosine kinase (ADK) gene, ADK (gene 132); assay: LTEA_HepaRG_ADK: Life Technologies and Expression Analysis (LTEA) Assay for adenosine kinase (ADK) gene using HepaRG (AID 2283471)
Summary of the method: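 Read-out is ADK transcript level measured by qRT-PCR and normalised to three housekeeping genes. Cells are human HepaRG, dosed for 48 h at up to 100 uM in 0.5% DMSO. Gain or loss of signal is fitted against DMSO controls.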

[3] = read-out: Alpha-fetoprotein (AFP) gene, AFP (gene 174); assay: LTEA_HepaRG_AFP: Life Technologies and Expression Analysis (LTEA) Assay for Alpha-fetoprotein (AFP) gene using HepaRG (AID 2283472)
Summary of the method: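 Measures AFP mRNA change in HepaRG after 48 h chemical exposure (8 half-log concentrations, highest 100 uM, 0.5% DMSO). Fold change relative to DMSO, fitted in both directions.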

BCL2L11 (gene 10018) = assay: LTEA_HepaRG_BCL2L11: Life Technologies and Expression Analysis (LTEA) Assay for Bcl-2 (BCL2L11) gene using HepaRG (AID 2283473)
Summary of the method: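 Differentiated human HepaRG cells were exposed 48 h in serum-free induction medium to eight half-log concentrations up to 100 uM in 0.5% DMSO, in duplicate. BCL2L11 mRNA was quantified by TaqMan qRT-PCR, normalized to ACTB, GAPDH and POLR2A; induction or repression fitted versus DMSO.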

[4] = read-out: Apolipoprotein A-V (APOA5) gene, APOA5 (gene 116519); assay: LTEA_HepaRG_APOA5: Life Technologies and Expression Analysis (LTEA) Assay for Apolipoprotein A-V (APOA5) gene using HepaRG (AID 2283474)
Summary of the method: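 Differentiated HepaRG cells in serum-free induction medium, exposed 48 h in duplicate to eight half-log concentrations topping at 100 uM (0.5% DMSO). APOA5 mRNA by Fluidigm TaqMan qRT-PCR, normalized to ACTB, GAPDH and POLR2A; bidirectional fit versus DMSO.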

[5] = read-out: Bcl-2 (BID) gene, BID (gene 637); assay: LTEA_HepaRG_BID: Life Technologies and Expression Analysis (LTEA) Assay for Bcl-2 (BID) gene using HepaRG (AID 2283476)
Summary of the method: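 Assay used HepaRG hepatic cells treated 48 h in serum-free medium with half-log dilutions from 100 uM. Endpoint: BID mRNA, qRT-PCR, normalized to ACTB/GAPDH/POLR2A.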

[6] = read-out: Cytochrome P450 (CYP24A1), CYP24A1 (gene 1591); assay: LTEA_HepaRG_CYP24A1: Life Technologies and Expression Analysis (LTEA) Assay for Cytochrome P450 (CYP24A1) using HepaRG (AID 2283478)
Summary of the method: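 HepaRG cells plated 48 h, then exposed in duplicate in serum-free induction medium for 48 h to 8-point half-log series from 100 uM in 0.5% DMSO. CYP24A1 mRNA by Fluidigm qRT-PCR, normalized to ACTB, GAPDH, POLR2A; bidirectional fit versus DMSO.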

[7] = read-out: Cytochrome P450 (CYP1A2), CYP1A2 (gene 1544); assay: LTEA_HepaRG_CYP1A2: Life Technologies and Expression Analysis (LTEA) Assay for Cytochrome P450 (CYP1A2) using HepaRG (AID 2283479)
Summary of the method: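 Differentiated human HepaRG cells in serum-free induction medium exposed 48 hours in duplicate to 8 half-log concentrations from 100 uM, 0.5% DMSO. CYP1A2 mRNA quantified by qRT-PCR, normalized to ACTB, GAPDH and POLR2A; bidirectional fitting versus DMSO.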

[8] = read-out: cysteine-aspartic acid protease (CASP8), CASP8 (gene 841); assay: LTEA_HepaRG_CASP8: Life Technologies and Expression Analysis (LTEA) Assay for cysteine-aspartic acid protease (CASP8) using HepaRG (AID 2283480)
Summary of the method: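 qRT-PCR readout of CASP8 mRNA, normalized to three housekeeping genes, after 48 h chemical exposure of HepaRG cells; 8-point half-log series, top 100 uM, 0.5% DMSO vehicle. Bidirectional curve fitting against DMSO baseline.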

[9] = read-out: Cytochrome P450 (CYP2B6), CYP2B6 (gene 1555); assay: LTEA_HepaRG_CYP2B6: Life Technologies and Expression Analysis (LTEA) Assay for Cytochrome P450 (CYP2B6) using HepaRG (AID 2283481)
Summary of the method: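 Differentiated human HepaRG cells in serum-free induction medium, dosed in duplicate for 48 h over 8 half-log concentrations topping at 100 uM (0.5% DMSO). CYP2B6 mRNA measured by TaqMan qRT-PCR, normalized to ACTB, GAPDH, POLR2A; bidirectional fit versus DMSO.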

[10] = read-out: Cytochrome P450 2C19 (Homo sapiens) (UniProt P33261); assay: LTEA_HepaRG_CYP2C19: Life Technologies and Expression Analysis (LTEA) Assay for CYP2C19 using HepaRG (AID 2283482)
Summary of the method: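 Differentiated HepaRG cells in serum-free induction medium exposed 48 h in duplicate, 8 concentrations from 100 uM by half-log steps in 0.5% DMSO. CYP2C19 mRNA measured by TaqMan qRT-PCR, normalized to ACTB, GAPDH, POLR2A. Bidirectional fit versus DMSO.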

CYP2C8 (gene 1558) = assay: LTEA_HepaRG_CYP2C8: Life Technologies and Expression Analysis (LTEA) Assay for CYP2C8 using HepaRG (AID 2283483)
Summary of the method: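 HepaRG (human liver line), 48 h chemical exposure, 8-pt half-log series from 100 uM, 0.5% DMSO vehicle. Readout: CYP2C8 transcript by qRT-PCR, housekeeping-normalized. Bidirectional fit vs DMSO baseline.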

CYP2E1 (gene 1571) = assay: LTEA_HepaRG_CYP2E1: Life Technologies and Expression Analysis (LTEA) Assay for CYP2E1 using HepaRG (AID 2283485)
Summary of the method: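 Assay uses 48 h exposure of HepaRG hepatic cells, eight concentrations to 100 uM. Expression of CYP2E1 is quantified by TaqMan qRT-PCR with ACTB, GAPDH and POLR2A normalization; curves fitted in both directions relative to vehicle.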

CYP4A11 (gene 1579) = assay: LTEA_HepaRG_CYP4A11: Life Technologies and Expression Analysis (LTEA) Assay for CYP4A11 using HepaRG (AID 2283486)
Summary of the method: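 Differentiated HepaRG cells, 48 h after plating, exposed in duplicate for 48 h to 8 half-log concentrations up to 100 uM in 0.5% DMSO in serum-free induction medium. CYP4A11 mRNA measured by TaqMan qRT-PCR, normalized to ACTB, GAPDH and POLR2A.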

[11] = read-out: Cytochrome P450 3A4 (Homo sapiens) (UniProt P08684); assay: LTEA_HepaRG_CYP3A4: Life Technologies and Expression Analysis (LTEA) Assay for CYP3A4 using HepaRG (AID 2283487)
Summary of the method: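 HepaRG, 48 h exposure, 8-pt CRC from 100 uM (half-log), 0.5% DMSO, duplicates; serum-free induction medium. Readout: CYP3A4 mRNA, qRT-PCR, ACTB/GAPDH/POLR2A normalization. Bidirectional fit vs DMSO.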

[12] = read-out: DNA damage-inducible transcript 3 (DDIT3), DDIT3 (gene 1649); assay: LTEA_HepaRG_DDIT3: Life Technologies and Expression Analysis (LTEA) Assay for DNA damage-inducible transcript 3 (DDIT3) using HepaRG (AID 2283488)
Summary of the method: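 Eight-point concentration-response (100 uM highest, half-log dilutions) in HepaRG, 48 h, duplicate wells. Endpoint: qRT-PCR mRNA, normalized (ACTB, GAPDH, POLR2A), bidirectional fitting with DMSO as baseline.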

[13] = read-out: Pro-epidermal growth factor (Homo sapiens) (UniProt P01133); assay: LTEA_HepaRG_EGF: Life Technologies and Expression Analysis (LTEA) Assay for Epidermal growth factor (EGF) using HepaRG (AID 2283489)
Summary of the method: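 HepaRG cells (~100,000/well, 48 h pre-culture) exposed in duplicate for 48 h in serum-free induction medium to 8 half-log concentrations up to 100 uM in 0.5% DMSO. EGF mRNA by qRT-PCR, normalized to ACTB/GAPDH/POLR2A; bidirectional fit versus DMSO.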

[14] = read-out: Early growth response protein 1 (EGR1) transcription factor, EGR1 (gene 1958); assay: LTEA_HepaRG_EGR1: Life Technologies and Expression Analysis (LTEA) Assay for Early growth response protein 1 (EGR1) transcription factor using HepaRG (AID 2283490)
Summary of the method: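 HepaRG, 48 h exposure, 8-pt half-log series from 100 uM, 0.5% DMSO vehicle; EGR1 transcript by TaqMan qRT-PCR (Fluidigm array), housekeeping-normalized; bidirectional fit relative to DMSO baseline.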

[15] = read-out: Ezrin (EZR), EZR (gene 7430); assay: LTEA_HepaRG_EZR: Life Technologies and Expression Analysis (LTEA) Assay for Ezrin (EZR) using HepaRG (AID 2283491)
Summary of the method: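 Read-out is EZR transcript level by qRT-PCR, normalized to three housekeeping genes and fitted bidirectionally against the DMSO control. Human HepaRG cells received test chemicals for 48 h at eight half-log concentrations up to 100 uM in 0.5% DMSO.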

[16] = read-out: Cytochrome P450 3A7 (Homo sapiens) (UniProt P24462); assay: LTEA_HepaRG_CYP3A7: Life Technologies and Expression Analysis (LTEA) Assay for CYP3A7 using HepaRG (AID 2283492)
Summary of the method: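 Differentiated HepaRG cells in serum-free induction medium exposed 48 h in duplicate to 8-point half-log series from 100 uM top in 0.5% DMSO. CYP3A7 mRNA by qRT-PCR, normalized to ACTB/GAPDH/POLR2A, bidirectional fit versus DMSO.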

Measured: AC50

Chain of Cytochrome P450 3A7 (Homo sapiens) (P24462 whole entry, looked up): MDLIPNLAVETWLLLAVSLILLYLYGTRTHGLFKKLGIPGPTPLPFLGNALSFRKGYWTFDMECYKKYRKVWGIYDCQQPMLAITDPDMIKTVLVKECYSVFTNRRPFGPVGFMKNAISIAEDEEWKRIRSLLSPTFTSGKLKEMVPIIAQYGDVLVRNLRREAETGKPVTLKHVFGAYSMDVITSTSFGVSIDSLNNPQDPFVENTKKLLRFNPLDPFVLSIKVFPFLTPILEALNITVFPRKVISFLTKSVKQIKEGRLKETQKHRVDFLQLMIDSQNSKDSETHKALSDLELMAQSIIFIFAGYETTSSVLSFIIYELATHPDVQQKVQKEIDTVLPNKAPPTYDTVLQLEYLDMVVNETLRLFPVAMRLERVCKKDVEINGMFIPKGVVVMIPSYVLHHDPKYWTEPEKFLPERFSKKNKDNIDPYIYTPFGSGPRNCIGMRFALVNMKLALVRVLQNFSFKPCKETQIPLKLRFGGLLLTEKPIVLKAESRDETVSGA
Chain of Cytochrome P450 3A4 (Homo sapiens) (P08684 whole entry, looked up): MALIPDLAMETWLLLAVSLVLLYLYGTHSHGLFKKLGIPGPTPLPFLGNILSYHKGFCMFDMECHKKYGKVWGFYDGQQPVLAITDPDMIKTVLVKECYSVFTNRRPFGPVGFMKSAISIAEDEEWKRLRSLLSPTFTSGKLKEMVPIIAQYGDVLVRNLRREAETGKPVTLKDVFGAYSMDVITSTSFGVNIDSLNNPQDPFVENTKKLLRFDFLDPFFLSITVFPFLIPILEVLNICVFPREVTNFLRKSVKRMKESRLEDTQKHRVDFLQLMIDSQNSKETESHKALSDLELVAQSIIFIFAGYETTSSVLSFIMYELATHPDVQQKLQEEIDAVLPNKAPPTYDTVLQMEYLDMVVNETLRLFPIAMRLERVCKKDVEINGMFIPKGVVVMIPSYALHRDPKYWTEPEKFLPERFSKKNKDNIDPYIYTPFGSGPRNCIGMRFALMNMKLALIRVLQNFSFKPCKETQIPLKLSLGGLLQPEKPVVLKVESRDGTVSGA
Chain of Cytochrome P450 2C19 (Homo sapiens) (P33261 whole entry, looked up): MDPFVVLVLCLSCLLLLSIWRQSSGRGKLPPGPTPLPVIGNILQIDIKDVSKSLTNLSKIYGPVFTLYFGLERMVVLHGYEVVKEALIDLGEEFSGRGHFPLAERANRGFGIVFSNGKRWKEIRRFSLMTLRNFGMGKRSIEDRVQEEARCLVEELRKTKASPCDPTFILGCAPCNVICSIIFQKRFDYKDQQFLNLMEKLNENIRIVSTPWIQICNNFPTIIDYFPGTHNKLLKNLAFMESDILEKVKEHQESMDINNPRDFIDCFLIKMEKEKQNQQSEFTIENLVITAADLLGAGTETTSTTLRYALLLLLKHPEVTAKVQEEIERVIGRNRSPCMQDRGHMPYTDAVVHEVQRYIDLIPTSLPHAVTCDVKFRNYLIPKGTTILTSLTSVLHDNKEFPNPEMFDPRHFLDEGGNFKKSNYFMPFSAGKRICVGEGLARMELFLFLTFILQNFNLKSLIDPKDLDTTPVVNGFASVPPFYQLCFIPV

CN(C)N=O
inactive: all assays above

Cc1ccccc1N
inactive: all assays above

CC(C)(c1ccccc1)c1ccc(O)c(C(C)(C)c2ccccc2)c1
inactive: [1] | [2] | BCL2L11 (gene 10018) | [5] | [6] | [7] | [8] | [12] | [15]
active: [3] 68.7 µM | [4] 50 µM | [9] 11.9 µM | [10] 83.2 µM | CYP2C8 (gene 1558) 85 µM | CYP2E1 (gene 1571) 62.4 µM | CYP4A11 (gene 1579) 73.4 µM | [11] 12.3 µM | [13] 29.4 µM | [14] 72.1 µM | [16] 80.8 µM

CC(=O)[O][Hg][c]1ccccc1
inactive: [5] | [6] | CYP4A11 (gene 1579) | [12] | [15]
active: [1] 552 nM | [2] 31.5 µM | [3] 5 µM | BCL2L11 (gene 10018) 11.9 µM | [4] 4.21 µM | [7] 5 µM | [8] 26.6 µM | [9] 6.12 µM | [10] 5 µM | CYP2C8 (gene 1558) 5 µM | CYP2E1 (gene 1571) 13.2 µM | [11] 3.76 µM | [14] 26.9 µM | [16] 5 µM
